From PubChem BioAssay
This is a sample that favours compounds with a hit; in the whole collection about 27% have one here.
Cav3 T inh – inhibitors of human Cav3.2 T-type calcium channel; Cav3.2-expressing cells, Fluo-4 calcium fluorescence FDSS; active compounds read low; B-score at 10 µM; 100,000 tested, 4% active; AID 449739;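 active = single-dose well whose peak fluorescence ratio is a statistical outlier from its plate by either plate-standardised score or position-corrected B-score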
CYP2C19 inh – blocks human cytochrome P450 2C19 | P33261 | CYP2C19 Supersomes, luciferin-H EGE luminescence, 30 min | inhibition, % at 5 µM | 96,000 tested, 21% active | AID 778;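 active = CYP2C19 inhibition above a set limit at 5 µM in the primary screen, cut at about 50% in these data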;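 note: plate controls were negative control wells for no effect and 2.5 mM tranylcypromine positive control for full effect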
Target sequence (P33261 whole entry, looked up): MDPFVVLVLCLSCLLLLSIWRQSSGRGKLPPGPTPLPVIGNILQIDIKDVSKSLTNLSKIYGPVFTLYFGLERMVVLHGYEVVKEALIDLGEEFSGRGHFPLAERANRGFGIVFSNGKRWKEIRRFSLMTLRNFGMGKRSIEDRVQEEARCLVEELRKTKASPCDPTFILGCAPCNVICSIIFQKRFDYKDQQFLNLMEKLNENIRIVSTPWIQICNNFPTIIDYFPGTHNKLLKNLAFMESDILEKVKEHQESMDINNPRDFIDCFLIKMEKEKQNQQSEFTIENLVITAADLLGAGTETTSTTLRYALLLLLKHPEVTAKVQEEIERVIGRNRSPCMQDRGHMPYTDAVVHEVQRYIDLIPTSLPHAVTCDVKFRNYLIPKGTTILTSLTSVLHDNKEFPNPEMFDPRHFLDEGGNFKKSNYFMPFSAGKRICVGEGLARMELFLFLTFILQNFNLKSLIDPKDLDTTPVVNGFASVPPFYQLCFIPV
CYP2C9 inh – blocks human cytochrome P450 2C9; P11712; AID 777; CYP2C9 Supersomes, luciferin-H conversion, luminescence; inhibition, % at 5 µM; 96,000 tested, 20% active;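 active = blocking of liver enzyme CYP2C9 beyond about 50% at 5 µM, limit read from the data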
CYP2C19 act – increases human CYP2C19 enzyme activity. P33261. recombinant CYP2C19, luciferin-H EGE luminescence; active compounds read high; 0 = fully inhibited enzyme, 1 = untreated enzyme. activation factor at 5 µM. 96,000 tested, under 10 active. AID 1025;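 active = activation factor of at least 2 at 5 µM in the primary screen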;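 note: 0 = wells with 2.5 mM tranylcypromine and 1 = vehicle-only wells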
CYP2C9 activ – CYP2C9 (human) activation. P11712. recombinant CYP2C9, luciferin-H conversion, luminescence; active compounds read high; factor 1 = untreated enzyme, 0 = blocked. activation factor at 5 µM. 96,000 tested, 1.4% active. AID 1024;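 active = activation factor of 2 or more for CYP2C9 at a 5 µM dose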;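 note: 0 = sulfaphenazole-blocked wells and 1 = vehicle-only wells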
Active calls of the source: *; / = no result shown.

SMILES | Cav3 T inh | CYP2C19 inh | CYP2C9 inh | CYP2C19 act | CYP2C9 activ
CN1C(=O)C(=Cc2ccc(N3CCCCC3)o2)C(=O)N(C)C1=S | -6.71* | 38.6 | 18.4 | 0.6 | 0.8
CCOC(=O)C(O)(c1ccc(N(CC)S(=O)(=O)c2ccccc2)cc1)C(F)(F)F (configuration not stated) | -5.14* | 60.7* | 74.2* | 0.4 | 0.3
C[C@@]12N[C@@H](Cc3ccccc31)c1ccccc12 | 0.112 | / | / | / | /
COc1cc2c(cc1OC)C13CCN4CC5=CCOC6CC(=O)N2C1C6C5CC43 (configuration not stated) (tested in a mixture with another compound) | 0.731 | / | / | / | /
CC(O)(CS(=O)(=O)c1ccc(F)cc1)C(=O)Nc1ccc(C#N)c(C(F)(F)F)c1 (configuration not stated) | -0.602 | / | / | / | /
CCC(C)C1N=C(c2ccccc2)c2cc(Cl)ccc2N(CC(=O)NCc2ccco2)C1=O (configuration not stated) | 0.633 | -8.6 | -3.0 | 1.1 | 1
O=C1NC(=O)[C@]2(Cc3ccccc3N3CCN(c4ccccc4)CC32)C(=O)N1c1ccccc1 (some centres not stated) | -4.55* | 63.0* | 91.4* | 0.4 | 0.1
C=CCn1c(O)c(C(CC)=NC(C)c2ccccc2)c(=O)[nH]c1=O (configuration not stated) | 0.879 | 65.7* | 63.0* | 0.3 | 0.4
COC(=O)C(C)Oc1cc(C)cc2oc(=O)c3c(c12)CCC3 (configuration not stated) | 0.393 | 71.9* | 92.1* | 0.3 | 0.1
O=C(CNC(=O)OCc1ccccc1)Nc1ccc(Br)cc1C(=O)c1ccccc1 | -5.89* | 31.4 | 12.9 | 0.7 | 0.9
C(#CCN1CCOCC1)COC/C=C/c1ccccc1 | 0.93 | 44.8 | -0.8 | 0.6 | 1
CCn1cc(C(=O)c2ccccc2)c2ccccc21 | -0.0515 | 27.5 | -149.6 | 0.7 | 2.5*
CCOC(=O)Cn1cc(C(=O)c2ccccc2F)c2ccccc21 | -1.51 | 68.2* | 48.4 | 0.3 | 0.5
CCCCn1c(O)c(C(C)=Nc2ccc(C(=O)O)cc2)c(=O)[nH]c1=O | 0.0988 | 0.7 | -1.3 | 1 | 1
Cc1ccc(C(=O)Nc2ccc(Cl)cc2C(=O)c2ccccc2)cc1 | -1.12 | / | / | / | /
O=c1c2ccccc2nc(-c2ccc(-c3ccccc3)cc2)n1-c1ccncc1 | -0.973 | -2.7 | 25.9 | 1 | 0.7
COc1ccccc1N1CCN(Cc2ccccc2Cl)CC1 | -1.1 | 43.9 | 16.2 | 0.6 | 0.8
CN1C(=O)NC(=O)C2(Cc3ccccc3N3CCOCC32)C1=O (configuration not stated) | 1.29 | 0.3 | 8.3 | 1 | 0.9
O=c1c2ccccc2nc(N2CCCC2)n1-c1ccc(Cl)cc1 | -4.58* | 67.4* | 13.4 | 0.3 | 0.9
CCCCCc1nc2ccccc2c(=O)n1-c1ccc(Cl)cc1[N+](=O)[O-] | -0.735 | 4.5 | 5.0 | 1 | 0.9
CCc1nc2ccccc2c(=O)n1-c1ccc2ccccc2c1 | -0.715 | 93.4* | 11.7 | 0.1 | 0.9
COC(=O)C(O)(c1ccc(N(C)C(=O)OC(C)C)cc1)C(F)(F)F (configuration not stated) | -2.33 | 46.3 | 16.1 | 0.5 | 0.8
CN(C)c1ccc(NC(=O)CN2C(=O)CN=C(c3ccccc3)c3cc(Cl)ccc32)cc1 | -8.87* | 96.5* | 65.1* | 0 | 0.3
CC1C(c2cccs2)=[N+]([O-])C(C)(C(=O)c2ccc(Cl)cc2)N1O (configuration not stated) | 0.0474 | / | / | / | /
C=CCn1c(O)c(C(C)=Nc2cc(OC)ccc2OC)c(=O)[nH]c1=O | 0.0441 | 20.1 | 19.8 | 0.8 | 0.8
SMILES | Cav3 T inh | CYP2C19 inh | CYP2C9 inh | CYP2C19 act | CYP2C9 activ
COC(=O)C(O)(c1c(C)[nH]n(-c2ccccc2)c1=O)C(F)(F)F (configuration not stated) | 0.413 | 1.3 | 46.4 | 1 | 0.5
c1cncc(C2CC(c3cccs3)n3ncnc3N2)c1 (configuration not stated) | -1.11 | 12.2 | -2.4 | 0.9 | 1
O=C(CN1CCN(Cc2cccc(Cl)c2)C1=O)N1CCC2(CC1)OCCO2 | 0.503 | -17.7 | 5.3 | 1.2 | 0.9
OC(Cc1ccccc1)(c1ccccc1)C1CN2CCC1CC2 (configuration not stated) | -0.625 | 20.2 | 21.8 | 0.8 | 0.8
CCC(C)NS(=O)(=O)c1ccc(OCC(=O)N2CCN(CC)CC2)cc1 (configuration not stated) | -0.0854 | / | / | / | /
O=C(c1ccc(CS(=O)(=O)c2ccccc2)o1)N1CCC2(CC1)OCCO2 | -0.0873 | 81.3* | 46.7 | 0.2 | 0.5
Nc1ccncc1 | 0.52 | / | / | / | /
Cc1ccccc1OCCN=Cc1c(O)n(C)c(=O)n(C)c1=O | / | 64.1* | 26.7 | 0.4 | 0.7
CCOC(=O)c1ccc(N2C(=O)CC(N3CC=C(c4ccc(F)cc4)CC3)C2=O)cc1 (configuration not stated) | -0.867 | 37.3 | 64.5* | 0.6 | 0.4
CCC(=NCCc1c[nH]c2ccccc12)c1c(O)n(C)c(=O)n(C)c1=O | -2.59 | 59.3* | 50.2* | 0.4 | 0.5
O=C(C1CCN(S(=O)(=O)N2CCOCC2)CC1)N1CCC2(CC1)OCCO2 | -0.152 | -10.9 | -15.8 | 1.1 | 1.2
COC(=O)C1=C(c2cc3ccccc3s2)C[C@@H]2CC[C@H]1N2C(=O)NCCS(C)=O (some centres not stated) | -0.934 | / | / | / | /
CCOC(=O)c1c(NC(=O)C(c2ccccc2)c2ccccc2)sc2c1C1CCN2CC1 | -4.15* | 22.7 | 63.1* | 0.8 | 0.4
CCOC(=O)c1c(-n2c(C)cc(/C=C3/C(=O)NC(=O)N(CC)C3=O)c2C)sc2c1CCCC2 | -3.51* | / | / | / | /
CCCCN1C(=O)NC(=O)C2(Cc3ccccc3N3CCOCC32)C1=O (configuration not stated) | -2.87 | 70.5* | 66.8* | 0.3 | 0.3
COC(=O)C1=C(c2cc3ccccc3o2)C[C@@H]2CC[C@H]1N2C(=O)N1CCCC1 | -1.42 | / | / | / | /
COc1ccc2nc(NC(=O)CCc3nc(C4=CCN(C)CC4)no3)sc2c1 | / | 36.1 | 75.3* | 0.6 | 0.2
CCCCc1nc2ccccc2c(=O)n1-c1ccccc1O | -1.39 | 54.5* | 24.4 | 0.5 | 0.8
Cn1c(C(=O)O)c(CC(=O)N2CCN(Cc3ccccc3)CC2)c2ccccc21 | 0.258 | -6.8 | -8.4 | 1.1 | 1.1
CCCCn1c(=O)c(C(=O)Nc2nc3ccccc3[nH]2)c(O)c2ccccc21 | / | 6.2 | -5.8 | 0.9 | 1.1
Cn1c(O)c(C=NCc2cccs2)c(=O)n(C)c1=O | -1.22 | 20.1 | -13.4 | 0.8 | 1.1
O=P(N1CCCCC1)(N1CCCCC1)C(Cl)(Cl)Cl | -1.25 | 35.8 | 45.8 | 0.6 | 0.5
